The list is not random: actives were taken first. Their share in the collection is about 2.9%.
Cardio protect = protects H9c2 cardiomyocytes from peroxide injury; protection from H2O2 cell death, % at 20 µM; AID 588492; hit rate 0.63% among 360,000; H2O2 injury protection, ATPLite, 2 h;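 active = compounds giving at least 50% protection of heart cells from peroxide-induced death in the single-dose screen, raw or plate-pattern-corrected value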;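 also: 0% = DMSO wells with peroxide and 100% = DMSO wells without peroxide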
ABHD5-PLIN5 inh = ABHD5-PLIN5 protein interaction inhibition. hit rate 0.78% among 360,000. inhibition, % at 4 µM. AID 602281. Q00G26+Q8WTS1. Split G. princeps luciferase complementation, luminescence, 4 h;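 active = inhibition above the mean inhibition across every tested compound plus 3 SD, cut at about 22% in these data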;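 also: 0% = DMSO only wells and the 100% control is not disclosed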
DAGLB inhibitor = diacylglycerol lipase beta (human) inhibition | Q8NCG7 | HEK293T DAGLB membrane lysate, EnzChek fluorogenic substrate | inhibition, % at 5.17 µM | hit rate 0.059% among 340,000 | AID 504411; in the data active = inhibition above about 34%;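 also: 0% = enzyme with vehicle and 100% = wells lacking enzyme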
Rtt109 Vps75 = blocks Candida albicans Rtt109/Vps75 acetyltransferase activity | hit rate 0.16% among 330,000 | inhibition, % at 34.9 µM | Q5AAJ8 | purified Rtt109/Vps75, ThioGlo CoA-SH fluorescence, 4 h;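 active = inhibition of at least 50% in every replicate; inconclusive = best replicate reaches 50% inhibition but some replicates fall short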
Myeloid diff 2 = promotes myeloid progenitor differentiation; AID 624256; ER-HoxA9 myeloid progenitors, lysozyme-GFP differentiation, flow cytometry; hit rate 1% among 360,000; calls only at 10 µM;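 active = normalized GFP-positive differentiation at or above the plate's own cutoff, the solvent-only control mean plus 3 SD; inconclusive = no clear call, values can overlap the other calls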;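 also: cells exposed to compound for four days before flow analysis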
sPLA2-III inh = Inhibits HGIII-sPLA2 liposome hydrolysis, primary screen | QFRET BODIPY PC-A2 liposome hydrolysis, fluorescence | inhibition, % at 12.2 µM | hit rate 0.56% among 370,000;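 active = inhibition above mean plus 3 SD of compounds lying within the high and low control bounds, cut at about 19% in these data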;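 also: 0% = median of test compound wells and 100% = no enzyme DMSO wells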
ABHD5-PLIN5 conf = confirmation of human ABHD5-PLIN5 interaction inhibitors. inhibition, % at 4 µM. biochemical ABHD5-PLIN5 interaction, luminescence. hit rate 67% among 2,200. shares compounds with ABHD5-PLIN5 inh; in the data active = inhibition above about 23%;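 also: 0% = DMSO vehicle wells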
HNF4 split-luc = counter-screen for ABHD5-PLIN5 inhibitors: HNF4 split-luciferase; hit rate 77% among 2,200; shares compounds with ABHD5-PLIN5 inh; HNF4 dimerization, luminescence, biochemical; AID 651674; inhibition, % at 4 µM;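 active = mean inhibition across replicate wells exceeding the computed hit threshold, cut at about 13% in these data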;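 also: light from luciferase halves that rejoin when HNF4 fusion proteins dimerize; 0% = DMSO only wells and the 100% control is not given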
Target sequence (P41235 whole entry, looked up, the tested form may be a part): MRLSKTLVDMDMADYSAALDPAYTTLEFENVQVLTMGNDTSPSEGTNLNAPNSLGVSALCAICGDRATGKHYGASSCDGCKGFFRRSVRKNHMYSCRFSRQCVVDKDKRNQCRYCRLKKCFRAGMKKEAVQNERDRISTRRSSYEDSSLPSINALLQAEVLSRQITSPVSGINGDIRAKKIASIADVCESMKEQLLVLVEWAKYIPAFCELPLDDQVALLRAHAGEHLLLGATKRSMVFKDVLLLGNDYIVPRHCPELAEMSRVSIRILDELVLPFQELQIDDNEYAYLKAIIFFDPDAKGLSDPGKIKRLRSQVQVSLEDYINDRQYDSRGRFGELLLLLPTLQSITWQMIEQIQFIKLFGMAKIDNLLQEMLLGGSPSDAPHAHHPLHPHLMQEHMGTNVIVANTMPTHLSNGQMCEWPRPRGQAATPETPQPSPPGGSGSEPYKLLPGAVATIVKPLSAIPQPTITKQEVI
Numbers without * were called inactive.

Oc1ccc(N=Nc2ccccc2)o1 was read as Cardio protect -17, ABHD5-PLIN5 inh 41*, DAGLB inhibitor -1, Rtt109 Vps75 0, Myeloid diff 2 inactive, sPLA2-III inh 0, ABHD5-PLIN5 conf 66* and HNF4 split-luc 68*.
For O=C1CN(C(=O)c2ccccc2C(=O)O)c2ccccc2N1 the results were Cardio protect 2, ABHD5-PLIN5 inh -3, DAGLB inhibitor -2, Rtt109 Vps75 -3, Myeloid diff 2 inactive and sPLA2-III inh 8.
Screening O=C(C(=Cc1ccc(F)cc1)C(=O)c1ccccc1)c1ccccc1 returned Cardio protect -6, ABHD5-PLIN5 inh 94*, Myeloid diff 2 inactive, sPLA2-III inh -13, ABHD5-PLIN5 conf 97* and HNF4 split-luc 87*.
`CNc1ccc(Br)cc(C(=O)/C=C/c2cc(OC)ccc2OC)c1=O` gave Cardio protect 30, ABHD5-PLIN5 inh 26*, DAGLB inhibitor 8, Rtt109 Vps75 2, Myeloid diff 2 inactive, sPLA2-III inh -1, ABHD5-PLIN5 conf 63* and HNF4 split-luc 58*.
Screening CCNC(=O)CCn1nc(-c2ccc(Cl)cc2)c2ccccc2c1=O returned Cardio protect -5, ABHD5-PLIN5 inh 3, DAGLB inhibitor 0, Rtt109 Vps75 3, Myeloid diff 2 inactive and sPLA2-III inh 2.
For N#CC1=C(N)NC(=S)C(C(N)=O)C1c1ccc([N+](=O)[O-])cc1 (stereo unspecified) the results were Cardio protect -2, ABHD5-PLIN5 inh 52*, DAGLB inhibitor 5, Rtt109 Vps75 2, Myeloid diff 2 inactive, sPLA2-III inh -1, ABHD5-PLIN5 conf -35 and HNF4 split-luc -17.
For COC(=O)c1c(NC(=S)NN2CCN(C)CC2)sc2c1CCC(C)C2 (stereo unspecified) the results were Cardio protect -12, ABHD5-PLIN5 inh 25*, DAGLB inhibitor 0, Rtt109 Vps75 -2, Myeloid diff 2 inactive, sPLA2-III inh -15, ABHD5-PLIN5 conf 6 and HNF4 split-luc 4.
Clc1ccc(C(c2ccccc2)N2CCN(c3ccccn3)CC2)cc1 (stereo unspecified) was read as Cardio protect -13, ABHD5-PLIN5 inh -20, DAGLB inhibitor -9, Rtt109 Vps75 2, Myeloid diff 2 inactive and sPLA2-III inh -1.
Screening CCCCNC(C(=O)Nc1ccc([N+](=O)[O-])cc1Br)c1ccccc1 (stereo unspecified) returned Cardio protect 8, ABHD5-PLIN5 inh -3, DAGLB inhibitor -4, Rtt109 Vps75 11, Myeloid diff 2 inactive and sPLA2-III inh 7.
CN(C)CCOc1ccccc1Cc1ccccc1 was read as Cardio protect 3, ABHD5-PLIN5 inh 35*, DAGLB inhibitor 1, Rtt109 Vps75 1, Myeloid diff 2 inactive, sPLA2-III inh -10, ABHD5-PLIN5 conf 73* and HNF4 split-luc 25*.
Screening CC(=O)/C(=C/c1ccccc1)C(=O)Nc1ccccc1C returned Cardio protect -1, ABHD5-PLIN5 inh 39*, DAGLB inhibitor -2, Myeloid diff 2 inactive, sPLA2-III inh -6, ABHD5-PLIN5 conf 86* and HNF4 split-luc 71*.
CN(C)c1ccc(/C=C2\C(=N)N3N=C(CC(=O)N4CCCC4)SC3=NC2=O)cc1Br was read as Cardio protect -3, ABHD5-PLIN5 inh 3, DAGLB inhibitor -2, Rtt109 Vps75 -9, Myeloid diff 2 inactive and sPLA2-III inh -11.
For CCc1ccc(NCc2cc3c(C)nn(-c4ccccc4)c3[nH]c2=O)cc1 the results were Cardio protect 24, ABHD5-PLIN5 inh -2, DAGLB inhibitor 7, Myeloid diff 2 inactive and sPLA2-III inh 12.
For Cn1c(=O)[nH]c(=O)c2c1nc([N+](=O)[O-])n2Cc1ccccc1 the results were Cardio protect -11, ABHD5-PLIN5 inh 24*, DAGLB inhibitor -1, Rtt109 Vps75 -2, Myeloid diff 2 inconclusive, sPLA2-III inh -1, ABHD5-PLIN5 conf 62* and HNF4 split-luc 59*.
`CC1CCCCN1C(=O)CCNS(=O)(=O)c1ccc2c(c1)c(=O)n(C)c(=O)n2C` (stereo unspecified) gave Cardio protect -5, ABHD5-PLIN5 inh -4, DAGLB inhibitor 1, Rtt109 Vps75 -2, Myeloid diff 2 inactive and sPLA2-III inh 0.
Screening CCOC(=O)CNC(c1ccccc1)c1cc(Br)ccc1NC(=O)CCN1CCOCC1 (stereo unspecified) returned Cardio protect -17, ABHD5-PLIN5 inh 24*, DAGLB inhibitor 3, Rtt109 Vps75 -3, Myeloid diff 2 inactive, sPLA2-III inh -13, ABHD5-PLIN5 conf 3 and HNF4 split-luc 39*.
For CCOC(=O)C1=CC[C@@H](c2ccccc2)N(S(=O)(=O)c2ccc(C)cc2)[C@@H]1C#N the results were ABHD5-PLIN5 inh 48*, Myeloid diff 2 inactive, sPLA2-III inh 12, ABHD5-PLIN5 conf 50* and HNF4 split-luc 58*.
`CC1(C)C2CCC(CN=C(N)CSS(=O)(=O)O)C1C2` (stereo unspecified) gave Cardio protect -5, ABHD5-PLIN5 inh 61*, DAGLB inhibitor -8, Myeloid diff 2 inactive, sPLA2-III inh -9, ABHD5-PLIN5 conf 78* and HNF4 split-luc 52*.
Screening O=C1CC(c2ccccc2)CC(=O)C1CS(=O)(=O)c1ccccc1 (stereo unspecified) returned Cardio protect 3, ABHD5-PLIN5 inh 34*, DAGLB inhibitor -2, Rtt109 Vps75 inconclusive, Myeloid diff 2 inactive, sPLA2-III inh 1, ABHD5-PLIN5 conf 48* and HNF4 split-luc 105*.
Screening COC(=O)c1c(NC(=O)c2ccnn2C)sc(C)c1C returned Cardio protect -6, ABHD5-PLIN5 inh 2, DAGLB inhibitor -3, Rtt109 Vps75 5, Myeloid diff 2 inactive and sPLA2-III inh 2.
`COc1cc(/C=C/C(=O)c2ccc(F)cc2)cc(OC)c1OC` gave Cardio protect 0, ABHD5-PLIN5 inh 38*, DAGLB inhibitor 1, Rtt109 Vps75 -4, Myeloid diff 2 inconclusive, sPLA2-III inh -3, ABHD5-PLIN5 conf 68* and HNF4 split-luc 53*.
For Cc1cccc(C(=O)Nc2ccc(C(=O)/C=C/c3cccnc3)cc2)c1 the results were Cardio protect -20, ABHD5-PLIN5 inh 68*, DAGLB inhibitor 5, Rtt109 Vps75 0, sPLA2-III inh -5, ABHD5-PLIN5 conf 102* and HNF4 split-luc 102*.
`CCc1nnc(NC(=O)c2nc(S(=O)(=O)Cc3ccccc3)ncc2Cl)s1` gave Cardio protect -16, ABHD5-PLIN5 inh 34*, DAGLB inhibitor 1, Rtt109 Vps75 12, Myeloid diff 2 inactive, sPLA2-III inh -1, ABHD5-PLIN5 conf 69* and HNF4 split-luc 48*.
`CCCCNc1ccc2nsnc2c1[N+](=O)[O-]` gave Cardio protect 8, ABHD5-PLIN5 inh -10, DAGLB inhibitor -1, Rtt109 Vps75 2, Myeloid diff 2 inactive and sPLA2-III inh 17.

Assay outcomes from PubChem.
